Test results taken from PubChem BioAssay AID602145 (NMMLSC, 2011).
The source made the active and inactive calls.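 Rule for the calls: active = half-maximal potency of 10 µM or stronger, response changing by 30% or more across doses, valid fit; inactive = the rest.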

Test: disruption of GST–glutathione bead interaction – biochemical, flow cytometry beads, round 2, counter-screen for Rab7 GTPase inhibitor project, SAR follow-up (AID 602145)
Details: GST-GFP binding to GSH beads; series mostly up to 100 µM

Compound	outcome
CC1(C)Cc2c(sc(NC(=S)NC(=O)C3CCCCC3)c2C(=O)O)CO1	inactive
Cc1cccc(C(=O)NC(=S)Nc2sc3c(c2C(=O)O)CC(C)(C)OC3)c1	inactive
CC(C)(C)C1Cc2c(sc(NC(=S)NC(=O)c3ccccc3)c2C(=O)O)CO1 (configuration not stated)	inactive
COc1ccccc1C(=O)NC(=S)Nc1sc2c(c1C(=O)O)CC(C)(C)OC2	inactive
CC1(C)Cc2c(sc(NC(=S)NC(=O)c3ccc(F)cc3)c2C(=O)O)CO1	inactive
O=C(NC(=S)Nc1sc2c(c1C(=O)O)CC1(CCCC1)OC2)c1ccccc1	inactive
CC1(C)Cc2c(sc(NC(=S)NC(=O)c3ccco3)c2C(=O)O)CO1	inactive
Cc1ccc(C(=O)NC(=S)Nc2sc3c(c2C(=O)O)CC(C)(C)OC3)cc1	inactive
CCC1(C)Cc2c(sc(NC(=S)NC(=O)c3ccccc3)c2C(=O)O)CO1 (configuration not stated)	inactive
CC1(C)Cc2c(sc(NC(=S)NC(=O)c3cccs3)c2C(=O)O)CO1	inactive
Cc1ccccc1C(=O)NC(=S)Nc1sc2c(c1C(=O)O)CC(C)(C)OC2	inactive
O=C(NC(=S)Nc1sc2c(c1C(=O)O)CCOC2)c1ccccc1	inactive
